Laboratory results published in PubChem BioAssay.
The source made the active and inactive calls.

Key:
[1] = system: PRMT1 (protein arginine N-methyltransferase 1); experiment: PRMT1 binders on small-molecule microarrays, primary screen, biochemical, small-molecule microarray, 635 nm fluorescence (AID 1088); details: small-molecule microarray binding, higher = more signal;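 further: binding of Prmt1 protein to compounds spotted on small-molecule microarray slides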
[2] = yeast growth modulation, basal conditions, primary screen, YJM789 clinical isolate, OD600, 24 h (AID 1089);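 further: growth of clinical yeast isolate S. cerevisiae YJM 789 seeded 1000 cells per well; test concentration not given here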; details: S. cerevisiae YJM789 growth, higher = more signal, called active from +8 up or from −8 down
[3] = fission yeast growth modulation, primary screen, strain 972, OD600, 24 h, no modulator (AID 1090);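 further: basal condition with compound alone and no growth modifier present; test concentration not given here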; details: S. pombe 972 growth, higher = more signal, called active from +8 up or from −8 down
[4] = S. cerevisiae growth modulation with rapamycin, primary screen, strain BY4716, OD600, 96 h (AID 1091); details: higher = more signal, called active from +8 up or from −8 down; further: test concentration not given here
[5] = biological target: Torsin-1A-interacting protein 2 (Homo sapiens) (UniProt Q8NFQ8); experiment: LULL1 binders on small-molecule microarray, primary screen, cell lysate, human LULL1 lysate, 635/667 nm fluorescence (AID 1092); details: hLULL1 lysate binding, 635 nm fluorescence, higher = more signal;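 further: probe is lysate of COS7 cells overexpressing human LULL1; score merges per-feature 667 nm fluorescence with signal-to-noise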
[6] = E. coli growth modulation, two-sided OD650, primary screen, E. coli filamentation project, strain DRC41, 24 h (AID 1093); details: OD650, 24 h, higher = more signal, called active from +8 up or from −8 down;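 further: MC1000 strain lacking acrAB efflux and sulA so SOS filamentation is blocked; test concentration not given here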
[7] = small-molecule microarray binders of probe aLefty2, primary screen, biochemical, biotinylated probe, 635/667 nm fluorescence (AID 1094); details: higher = more signal;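 further: score merges spot fluorescence near 667 nm with spot signal-to-noise ratio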
[8] = system: Noggin (protein binding on small-molecule microarray); experiment: Noggin binders on small-molecule microarray, primary screen, biochemical, 635/667 nm fluorescence (AID 1095); details: 635 nm fluorescence, higher = more signal;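 further: score merges 667 nm feature fluorescence with signal to noise over triplicate slides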
[9] = biological target: Neurogenic locus notch homolog protein 3 (Homo sapiens) (UniProt Q9UM47); experiment: NOTCH3 binders on small-molecule microarray, primary screen, biochemical, 635/667 nm fluorescence (AID 1096); details: NOTCH3 binding, 635 nm fluorescence, higher = more signal
[10] = small-molecule microarray binders of probe aEGFR, primary screen, biochemical, biotinylated probe, 635/667 nm fluorescence (AID 1097); details: higher = more signal;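 further: probe is a biotinylated anti-EGFR antibody binding compounds printed on slides; score combines fluorescence near 667 nm and signal to noise of each spot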
[11] = system: Plasmodium falciparum Sir2 (PF13_0152, Sir2A); experiment: pfSir2 binders on small-molecule microarrays, primary screen, biochemical, small-molecule microarray, 635 nm fluorescence (AID 1098); details: small-molecule microarray binding, fluorescence 635 nm; higher = more signal;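 further: score merges spot fluorescence intensity with its signal-to-noise ratio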
[12] = small-molecule microarray binders of probe aDKK1, primary screen, biochemical, biotinylated probe, 635/667 nm fluorescence (AID 1099); details: higher = more signal;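 further: score merges 667nm spot fluorescence with signal to noise across triplicate slides; reference of the scale not given here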
[13] = small-molecule microarray binders of probe aCHRDL2, primary screen, biochemical, biotinylated probe, 635/667 nm fluorescence (AID 1100); details: higher = more signal
[14] = splicing luciferase reporter signal modulators, primary screen, spliceosome inhibition project, cell-based, HEK293, splice +/- reporter (AID 1101); details: luminescence, 24 h, higher = more signal, called active from +8 up or from −8 down;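 further: HEK293 cells carrying a splicing-competent luciferase reporter gene; test concentration not given here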
[15] = biological target: Fibroblast growth factor 10 (Homo sapiens) (UniProt O15520); experiment: FGF10 binders on small-molecule microarrays, primary screen, biochemical, small-molecule microarray, 635 nm fluorescence (AID 1102); details: FGF10 binding, fluorescence 635 nm, higher = more signal
[16] = system: glycogen synthase kinase-3 (GSK3A per assay name; protocol says GSK3B); experiment: GSK3 binders on small-molecule microarrays, primary screen, biochemical, small-molecule microarray, 635 nm fluorescence, GSK3A (AID 1103); details: small-molecule microarray binding, fluorescence 635 nm; higher = more signal; further: the record names both GSK3A and GSK3B
[17] = biological target: Epidermal growth factor receptor (Homo sapiens) (UniProt P00533); experiment: EGFR binders on small-molecule microarrays, primary screen, biochemical, small-molecule microarray, 635 nm fluorescence (AID 1104); details: EGFR binding, higher = more signal;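 further: score merges 667 nm emission intensity with spot signal to noise over triplicate slides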
[18] = biological target: Follistatin-related protein 3 (Homo sapiens) (UniProt O95633); experiment: FSTL3 binders on small-molecule microarrays, primary screen, biochemical, small-molecule microarray, 635 nm fluorescence (AID 1105); details: FSTL3 binding, higher = more signal;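 further: score merges emission near 667 nm and signal to noise per printed spot across three slides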
[19] = biological target: Dickkopf-related protein 1 (Homo sapiens) (UniProt O94907); experiment: DKK1 binders on small-molecule microarrays, primary screen, biochemical, small-molecule microarray, 635 nm fluorescence scan (AID 1106); details: DKK1 binding, higher = more signal;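 further: score merges emission near 667 nm with signal to noise over three replicate slides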
[20] = system: Inhibin beta A chain (activin A); experiment: INHBA (activin A) binders on microarrays, primary screen, biochemical, small-molecule microarray, 635 nm fluorescence scan (AID 1107); details: small-molecule microarray binding, higher = more signal;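 further: mouse activin A protein probed at 4.33 µg/mL on printed slides; score merges bound-protein fluorescence near 667 nm with spot signal-to-noise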

Sequence of Fibroblast growth factor 10 (Homo sapiens) (O15520 whole entry, looked up): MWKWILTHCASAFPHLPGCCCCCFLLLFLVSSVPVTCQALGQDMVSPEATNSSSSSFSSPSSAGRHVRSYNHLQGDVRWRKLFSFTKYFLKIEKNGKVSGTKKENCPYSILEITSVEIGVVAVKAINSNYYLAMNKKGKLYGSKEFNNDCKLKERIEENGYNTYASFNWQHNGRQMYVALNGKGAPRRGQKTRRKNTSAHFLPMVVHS
Sequence of Dickkopf-related protein 1 (Homo sapiens) (O94907 whole entry, looked up): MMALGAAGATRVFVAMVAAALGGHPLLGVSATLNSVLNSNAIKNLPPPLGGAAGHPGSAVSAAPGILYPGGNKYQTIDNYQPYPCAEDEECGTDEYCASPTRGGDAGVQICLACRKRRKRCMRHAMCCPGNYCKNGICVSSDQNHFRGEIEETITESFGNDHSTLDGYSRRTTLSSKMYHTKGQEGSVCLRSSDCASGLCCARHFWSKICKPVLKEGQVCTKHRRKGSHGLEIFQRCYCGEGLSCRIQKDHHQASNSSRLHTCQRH
Sequence of Epidermal growth factor receptor (Homo sapiens) (P00533 whole entry, looked up): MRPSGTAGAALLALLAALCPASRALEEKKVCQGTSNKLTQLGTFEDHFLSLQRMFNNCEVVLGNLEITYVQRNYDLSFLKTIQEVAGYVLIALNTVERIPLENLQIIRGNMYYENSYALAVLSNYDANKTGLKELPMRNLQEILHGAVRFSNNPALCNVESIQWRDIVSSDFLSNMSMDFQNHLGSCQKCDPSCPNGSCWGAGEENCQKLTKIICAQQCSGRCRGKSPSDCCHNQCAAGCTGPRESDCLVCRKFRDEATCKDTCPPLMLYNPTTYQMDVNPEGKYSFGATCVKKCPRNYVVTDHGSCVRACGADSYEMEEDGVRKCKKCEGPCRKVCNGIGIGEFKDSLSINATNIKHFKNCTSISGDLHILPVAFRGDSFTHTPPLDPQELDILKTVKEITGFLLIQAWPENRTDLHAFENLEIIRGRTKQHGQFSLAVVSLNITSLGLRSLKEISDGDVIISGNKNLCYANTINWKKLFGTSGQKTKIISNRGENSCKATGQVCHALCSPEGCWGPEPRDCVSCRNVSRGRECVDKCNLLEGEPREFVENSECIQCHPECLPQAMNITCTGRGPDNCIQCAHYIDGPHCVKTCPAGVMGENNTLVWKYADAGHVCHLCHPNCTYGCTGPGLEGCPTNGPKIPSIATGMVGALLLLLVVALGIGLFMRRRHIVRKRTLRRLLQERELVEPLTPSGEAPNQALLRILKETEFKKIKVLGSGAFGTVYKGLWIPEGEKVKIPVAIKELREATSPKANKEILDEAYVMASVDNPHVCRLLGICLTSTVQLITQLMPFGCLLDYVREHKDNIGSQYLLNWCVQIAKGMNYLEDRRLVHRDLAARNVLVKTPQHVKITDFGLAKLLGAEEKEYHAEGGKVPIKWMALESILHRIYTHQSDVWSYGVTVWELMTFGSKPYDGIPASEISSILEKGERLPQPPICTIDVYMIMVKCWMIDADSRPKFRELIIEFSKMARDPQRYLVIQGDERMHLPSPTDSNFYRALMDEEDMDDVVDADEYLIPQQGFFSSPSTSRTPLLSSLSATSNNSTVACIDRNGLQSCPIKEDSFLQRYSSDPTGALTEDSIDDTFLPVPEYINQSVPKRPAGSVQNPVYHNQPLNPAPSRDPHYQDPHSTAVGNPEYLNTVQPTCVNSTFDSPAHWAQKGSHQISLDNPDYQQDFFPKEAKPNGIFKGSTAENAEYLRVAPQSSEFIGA
Sequence of Torsin-1A-interacting protein 2 (Homo sapiens) (Q8NFQ8 whole entry, looked up): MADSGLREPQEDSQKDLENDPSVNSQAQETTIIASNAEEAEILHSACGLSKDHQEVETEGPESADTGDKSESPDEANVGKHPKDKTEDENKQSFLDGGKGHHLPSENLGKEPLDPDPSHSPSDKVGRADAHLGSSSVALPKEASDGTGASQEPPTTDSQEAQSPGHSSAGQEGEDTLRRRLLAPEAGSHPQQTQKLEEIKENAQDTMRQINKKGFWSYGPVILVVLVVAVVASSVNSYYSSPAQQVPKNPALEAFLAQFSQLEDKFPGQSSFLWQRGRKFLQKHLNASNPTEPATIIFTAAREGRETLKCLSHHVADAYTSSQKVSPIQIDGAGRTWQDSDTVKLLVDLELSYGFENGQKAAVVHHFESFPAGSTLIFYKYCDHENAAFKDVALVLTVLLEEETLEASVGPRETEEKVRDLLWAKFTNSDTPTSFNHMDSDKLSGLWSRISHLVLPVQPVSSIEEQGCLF
Sequence of Neurogenic locus notch homolog protein 3 (Homo sapiens) (Q9UM47 whole entry, looked up): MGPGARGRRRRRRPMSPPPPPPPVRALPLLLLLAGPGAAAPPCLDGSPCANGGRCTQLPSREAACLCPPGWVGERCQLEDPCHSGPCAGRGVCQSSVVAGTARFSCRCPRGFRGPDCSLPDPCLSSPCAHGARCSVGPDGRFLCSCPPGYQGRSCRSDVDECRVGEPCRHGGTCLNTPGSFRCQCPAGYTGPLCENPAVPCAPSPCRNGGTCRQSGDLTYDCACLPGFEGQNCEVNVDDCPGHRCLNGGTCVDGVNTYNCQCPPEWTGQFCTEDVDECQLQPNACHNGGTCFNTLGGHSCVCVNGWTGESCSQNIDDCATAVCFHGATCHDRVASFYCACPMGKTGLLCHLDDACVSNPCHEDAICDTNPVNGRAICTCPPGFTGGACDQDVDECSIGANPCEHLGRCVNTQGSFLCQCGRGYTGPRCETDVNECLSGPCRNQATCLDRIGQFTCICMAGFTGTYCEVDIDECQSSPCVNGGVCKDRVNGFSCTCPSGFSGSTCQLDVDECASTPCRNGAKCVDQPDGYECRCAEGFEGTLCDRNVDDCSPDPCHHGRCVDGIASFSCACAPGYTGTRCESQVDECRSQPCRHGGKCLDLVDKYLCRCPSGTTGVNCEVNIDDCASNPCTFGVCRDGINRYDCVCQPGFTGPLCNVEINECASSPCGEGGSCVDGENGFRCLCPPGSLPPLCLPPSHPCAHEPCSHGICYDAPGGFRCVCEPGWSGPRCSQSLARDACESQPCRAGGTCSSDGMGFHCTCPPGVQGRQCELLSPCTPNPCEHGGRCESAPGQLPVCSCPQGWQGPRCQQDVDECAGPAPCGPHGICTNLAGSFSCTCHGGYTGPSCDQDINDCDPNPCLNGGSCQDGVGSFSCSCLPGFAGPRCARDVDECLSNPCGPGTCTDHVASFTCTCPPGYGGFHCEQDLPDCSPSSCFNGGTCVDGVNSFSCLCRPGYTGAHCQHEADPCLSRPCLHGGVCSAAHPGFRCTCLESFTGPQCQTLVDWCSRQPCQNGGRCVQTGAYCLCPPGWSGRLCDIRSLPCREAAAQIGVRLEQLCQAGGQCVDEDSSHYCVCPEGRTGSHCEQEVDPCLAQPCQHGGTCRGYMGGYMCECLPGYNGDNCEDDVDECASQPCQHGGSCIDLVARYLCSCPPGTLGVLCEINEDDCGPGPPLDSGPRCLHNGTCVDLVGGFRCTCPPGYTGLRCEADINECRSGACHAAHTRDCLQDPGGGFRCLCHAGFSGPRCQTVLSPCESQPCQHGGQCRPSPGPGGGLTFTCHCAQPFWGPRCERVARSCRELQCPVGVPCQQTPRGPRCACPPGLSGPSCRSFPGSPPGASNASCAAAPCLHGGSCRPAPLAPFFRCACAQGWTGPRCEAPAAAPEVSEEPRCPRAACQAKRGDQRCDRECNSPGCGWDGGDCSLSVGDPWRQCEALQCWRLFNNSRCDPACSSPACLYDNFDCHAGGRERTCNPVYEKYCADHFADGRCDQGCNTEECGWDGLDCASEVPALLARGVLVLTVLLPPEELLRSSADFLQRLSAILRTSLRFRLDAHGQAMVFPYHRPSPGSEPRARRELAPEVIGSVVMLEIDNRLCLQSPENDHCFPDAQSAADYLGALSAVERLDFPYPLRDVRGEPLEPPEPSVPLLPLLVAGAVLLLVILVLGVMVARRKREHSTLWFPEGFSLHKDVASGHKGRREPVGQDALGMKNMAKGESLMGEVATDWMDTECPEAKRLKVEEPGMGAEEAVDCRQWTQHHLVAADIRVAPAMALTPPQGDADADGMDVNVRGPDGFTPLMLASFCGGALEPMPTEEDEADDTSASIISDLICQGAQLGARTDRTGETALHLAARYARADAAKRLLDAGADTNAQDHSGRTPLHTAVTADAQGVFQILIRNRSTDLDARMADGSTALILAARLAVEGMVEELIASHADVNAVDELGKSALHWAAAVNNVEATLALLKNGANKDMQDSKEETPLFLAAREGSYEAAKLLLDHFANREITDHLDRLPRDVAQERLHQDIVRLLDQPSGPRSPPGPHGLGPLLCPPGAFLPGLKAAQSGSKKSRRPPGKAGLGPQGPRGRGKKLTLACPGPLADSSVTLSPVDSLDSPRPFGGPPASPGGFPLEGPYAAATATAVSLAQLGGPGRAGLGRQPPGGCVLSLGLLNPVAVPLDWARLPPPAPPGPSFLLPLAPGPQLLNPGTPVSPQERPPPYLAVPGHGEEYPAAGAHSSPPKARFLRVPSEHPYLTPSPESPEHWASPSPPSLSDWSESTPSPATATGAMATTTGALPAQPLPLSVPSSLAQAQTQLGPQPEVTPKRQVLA
Sequence of Follistatin-related protein 3 (Homo sapiens) (O95633 whole entry, looked up): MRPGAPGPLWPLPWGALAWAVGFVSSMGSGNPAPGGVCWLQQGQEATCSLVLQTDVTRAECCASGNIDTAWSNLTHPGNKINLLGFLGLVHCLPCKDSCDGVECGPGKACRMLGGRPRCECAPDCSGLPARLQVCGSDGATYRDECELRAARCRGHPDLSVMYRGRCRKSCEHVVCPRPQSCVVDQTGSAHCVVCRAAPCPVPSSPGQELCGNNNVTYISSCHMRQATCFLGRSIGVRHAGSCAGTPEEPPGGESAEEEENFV

Structure (SMILES)	composite z-score [1]	z-score [2]	z-score [3]	z-score [4]	composite z-score [5]	z-score [6]	composite z-score [7]	composite z-score [8]	composite z-score [9]	composite z-score [10]	composite z-score [11]	composite z-score [12]	composite z-score [13]	z-score [14]	composite z-score [15]	composite z-score [16]	composite z-score [17]	composite z-score [18]	composite z-score [19]	composite z-score [20]
CC1CC/C=C\[C@H]2OC34C=CCN(Cn5nnc6ccccc65)C(=O)[C@H]3N(CCO)C(=O)[C@@H]4C2C(=O)O1 (stereo not given in full)	0.754	-1.71 (inactive)	-1.64 (inactive)	-1.99 (inactive)	3.32	2.92 (inactive)	-0.0819	-1.08	-0.695	-0.424	2	-0.559	0.514	-1.58 (inactive)	-1.16	0.476	-1.01	0.0695	-0.52	1.19
CO[C@@H]1COC(=O)CC=C[C@@H](C)[C@H](OC)COC(=O)[C@H](COCc2ccccc2)NC(=O)CC=C[C@H]1C	0.234	0.122 (inactive)	-0.556 (inactive)	-0.0857 (inactive)	-1.32	0.024 (inactive)	-0.185	0.846	-0.778	-0.231	1.56	-0.516	-1.15	0.0688 (inactive)	0.303	-0.112	0.461	0.689	0.444	1.87
C=C(CCCC)C(=O)CC[C@@H](OC(C)=O)c1cccc(OCCO)c1	0.468	-24.3 (active)	-20.6 (active)	-3.92 (inactive)	0.0116	-0.139 (inactive)	-0.193	1.54	0.165	-0.192	1.12	-0.278	-0.654	0.726 (inactive)	0.195	-0.249	-0.161	0.158	0.329	0.474
CC(C)(C)OC(=O)CC[C@]1(C(=O)NCc2ccccc2)N=C(c2ccc(OCCCO)cc2)O[C@H]1c1ccccc1	1.55	-0.105 (inactive)	0.851 (inactive)	1.64 (inactive)	3.71	0.0596 (inactive)	-0.0354	0.798	0.97	-0.123	1.73	-0.0749	0.574	0.351 (inactive)	0.686	1.24	0.0167	-0.136	-0.402	-0.285
C#C[C@@H](CC)O[Si](C#Cc1ccc(Oc2ccccc2)cc1)(C(C)C)C(C)C	1.29	0.356 (inactive)	-0.951 (inactive)	1 (inactive)	0.964	-0.44 (inactive)	-0.152	0.269	0.916	-0.0028	0.301	-0.137	-0.225	-1.17 (inactive)	0.706	0.777	0.185	0.773	0.125	0.0324
C#CCCCON=C1C[C@@H](O)[C@@H](O)[C@@H]2[C@@H]3C(=O)N(Cc4ccccc4)C(=O)[C@@H]3CC[C@H]12	0.0491	-0.609 (inactive)	-0.216 (inactive)	-1.49 (inactive)	-0.172	-0.0603 (inactive)	-0.0294	0.407	0.297	-0.102	1.43	-0.369	-0.417	-0.658 (inactive)	0.388	0.147	1.03	0.29	0.525	0.269
CC1(C)OCC(C(O)C2=CCCCC2=O)CO1 (stereo not given)	1.56	0.209 (inactive)	-0.0255 (inactive)	0.856 (inactive)	0.231	-0.449 (inactive)	-0.0478	0.986	1.06	0.0688	1.04	-0.137	-0.704	0.733 (inactive)	0.694	0.999	0.625	0.859	0.717	1.6
CO[C@@H]1COC(=O)CC=C[C@@H](C)[C@@H]2C=C[C@H](O)[C@@H](COC(=O)[C@H](C)NC(=O)CC=C[C@H]1C)O2	1.54	-0.653 (inactive)	-0.465 (inactive)	-1.36 (inactive)	-0.75	0.0967 (inactive)	-0.212	1.42	0.868	0.0231	1.46	-0.308	-1.09	-1.09 (inactive)	0.441	0.674	1.04	1.03	1.28	0.578
C=CC[C@@H]1C=C[C@H](ON=Cc2ccc(C(=O)N3[C@H](c4ccc(C)cc4)[C@@H](C)CC[C@H]3C(=O)OC)cc2)[C@@H](CO)O1	0.537	-1.33 (inactive)	-0.119 (inactive)	-0.733 (inactive)	0.531	1.35 (inactive)	-0.0741	0.709	0.162	-0.0223	0.608	-0.313	-0.422	-0.0467 (inactive)	0.59	0.363	0.475	0.609	0.381	0.694
O=C1c2ccccc2[C@@]2(Cc3ccccc3N(C3CC3)C2=O)[C@H](c2ccc(CO)cc2)N1Cc1ccccc1C(F)(F)F	0.51	-0.104 (inactive)	-0.995 (inactive)	-1.47 (inactive)	1.83	-2.03 (inactive)	0.104	-1.31	-0.0714	-0.171	-0.0922	0.261	0.281	-0.628 (inactive)	-0.837	-0.433	-0.942	-0.672	-1.2	0.394
